In PubChem BioAssay AID504692 (The Scripps Research Institute Molecular Screening Center, 2011):
The whole screen tested about 340,000 compounds, of which about 2,000 (0.59%) were called active. The sample holds actives, similar compounds and a random draw of the others, so the mix is not that of the screen. Unmarked numbers belong to inactive results. Rule as the data show it: active = activation mostly above about 9.5% (no sharp cut-off); inactive = mostly below about 7.6%.

Molecular target: 5-hydroxytryptamine receptor 5A (Homo sapiens) (UniProt P47898)
Experiment: HTR5A agonists in luminescence cell assay, primary screen, counter-screen for OPRM1-OPRD1 heterodimer agonist project, full-deck HTS (AID 504692);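 also: 0% = cells with vehicle only and 100% = reference agonist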
Conditions: cell-based, at 9.3 µM, stronger effect = higher value

Sequence of 5-hydroxytryptamine receptor 5A (Homo sapiens) (P47898 whole entry, looked up): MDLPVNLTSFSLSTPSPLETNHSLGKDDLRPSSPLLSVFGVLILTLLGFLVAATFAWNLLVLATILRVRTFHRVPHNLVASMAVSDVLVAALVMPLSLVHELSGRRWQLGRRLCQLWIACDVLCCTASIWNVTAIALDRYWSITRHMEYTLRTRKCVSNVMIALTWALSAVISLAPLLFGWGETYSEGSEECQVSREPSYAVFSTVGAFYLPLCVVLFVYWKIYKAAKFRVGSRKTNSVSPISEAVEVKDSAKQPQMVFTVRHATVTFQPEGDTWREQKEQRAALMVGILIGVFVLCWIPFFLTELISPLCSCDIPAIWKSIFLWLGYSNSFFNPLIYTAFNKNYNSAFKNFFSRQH

Structure (SMILES)	activation
Oc1[nH]c2ccccc2c1N=Nc1c(F)c(F)c(F)c(F)c1F	4.3%
CN(CCc1ccccc1)c1ccc([N+](=O)[O-])cn1	2.92%
CN(CCOc1ccc(Br)cc1)CC(=O)Nc1cccc(S(=O)(=O)NC2=NCCC2)c1	12.7% (active)
Cc1ccc(C(=O)NC2CCN(C(=O)Nc3ccccc3Cl)CC2)cc1	-0.54%
Cn1cc([N+](=O)[O-])c(C(=O)Nc2ccc3c(c2)OCCO3)n1	-1.8%
CCCCCCCCCCOC(=O)Cn1c(COc2cccc(OC)c2)[n+](C)c2ccccc21	13.7% (active)
Cc1cc(C)c(C)c(S(=O)(=O)Nc2cccnc2)c1C	13.8% (active)
COc1ccccc1N(C)S(=O)(=O)c1ccc(C(=O)NC2CCCCCC2)cc1	2.54%
COc1ccc(-c2ocnc2C(=O)Nc2ccc3c(c2)CCC3)cc1	16.5% (active)
Cc1ccccc1NC(=O)CSc1ccc2nnc(-c3ccccn3)n2n1	-2.77%
CSCCC(NS(=O)(=O)/C=C/c1ccccc1)C(=O)N1CCC(C)CC1 (configuration not stated)	-0.99%
Cc1nn(Cc2ccc(Cl)cc2)c(Cl)c1/C=N/NC(=O)c1cccnc1	4.12%
COCCC(=O)N1CCC(Oc2ccc(C(=O)NCc3ccon3)cc2)CC1	1.64%
CCOc1ccc(NC(=O)CSc2nncn2C)cc1	2.03%
O=C(N/N=C\c1ccc(Br)cc1)c1ccc(Cn2cccn2)o1	0.84%
O=C1CCCN2N=C(SCC(=O)Nc3ccc(Br)cc3)SC2=N1	-3.71%
COc1ccc(NC(=O)CN2C(=O)CSC2=O)cc1	-1%
O=C(Cc1ncc(C(F)(F)F)cc1Cl)Nc1cccc(Br)c1	-3.41%
O=C(CCN1CCCCC1)N=Nc1c(O)[nH]c2ccccc12	-0.47%
CCn1c(SCC(=O)N/N=C/c2ccncc2)nc2ccccc21	0.02%
Cc1ccn2c(c1)nc(=O)c1cc(S(=O)(=O)N3CCC(C)CC3)ccc12	0.6%
O=C(Nc1ccc(C(=O)N2CCOCC2)cc1)Nc1cccc(C(F)(F)F)c1	28.4% (active)
COc1c(Cl)cc(C(=O)Nc2ccc(Cl)cn2)cc1Cl	18.5% (active)

Structure (SMILES)	activation
CCOC(=O)c1c(NC(=O)CSc2cn(CC)c3ccccc23)sc2c1CCC2	-4.94%
O=C(/C=C/c1cccc([N+](=O)[O-])c1)NCCSCc1ccco1	-1.08%
CCCCN(CCCC)CCC(O)c1cc2c(Cl)cc(Cl)cc2c2cc(C(F)(F)F)ccc12 (configuration not stated)	5.23%
O=C(CSc1nncs1)NC1CCCc2ccccc21 (configuration not stated)	-2.59%
Cc1ccc2nc(-c3ccncc3)cc(C(=O)Nc3ccc(OC(F)F)cc3)c2c1	1.14%
COc1cc2c(-c3ccc4c(c3)OCO4)c(-c3ccsc3)oc(=O)c2cc1OC	15.3% (active)
COC(=O)C1=C(O)/C(=C/c2ccc(OCC(=O)Nc3ccccc3)cc2)N=C1C	-2.15%
O=C(CCl)NNc1cccc(Cl)n1	-8.59%
COc1c(O)cc2oc(-c3ccc(O)c(O)c3)cc(=O)c2c1O	-1.01%
CC1CCCCN1CCCNc1ccc(C(CC(N)=O)NC(=O)c2ccccc2)cc1[N+](=O)[O-] (configuration not stated)	-1.92%
O=C(COc1ccc(Cl)cc1[N+](=O)[O-])N1CCCCC1	-1.55%
CCCOc1ccc(/C=N/NC(=O)C2CC2)c(OCCC)c1	4.85%
CC(C)OC(=O)c1c(NC(=O)c2ccco2)sc2c1CCCC2	14.5% (active)
O=C(OCc1ccc([N+](=O)[O-])cc1)C1CC(=O)N(Cc2ccccc2Cl)C1 (configuration not stated)	-0.92%
C[C@H]1[C@H]2c3nc4ccccc4n3C[C@H]1ON2C1CCCCC1	1.56%
CCOC(=O)c1cnc2sccn2c1=O	21% (active)
COc1cccc(C(=O)NNS(=O)(=O)c2ccc(F)cc2)c1	-2.33%
O=C(NC1CC2CCCC(C1)N2C(=O)N1CCCCC1)C1CCCCC1 (configuration not stated)	2.7%
CC1Cc2ccccc2N1C(=O)CSc1nnc(-c2ccc(S(=O)(=O)N3CCCC3)cc2)n1C (configuration not stated)	2.27%
CC1CC(C)CN(C(=O)C2CC(=O)N(c3ccc(F)cc3)C2)C1 (configuration not stated)	5.22%
O=S(=O)(Nc1ccccc1)c1ccc(NS(=O)(=O)c2cccs2)cc1	9.34% (active)
COc1ccc(N(C(=O)c2cccnc2)S(=O)(=O)c2ccc(OC)c(OC)c2)cc1	6.11%
O=C1CCCC2=C1C(c1cccs1)n1nc(SCc3ccccc3)nc1N2 (configuration not stated)	1.85%

Structure (SMILES)	activation
CNS(=O)(=O)c1cccc(C(=O)OCCCC(=O)c2ccccc2)c1	2.3%
Cc1ccc(C(=O)N/C(=C\c2ccco2)C(=O)N2CCSCC2)cc1C	1.54%
CCOC(=O)c1c(/N=C/c2cc(C)ccc2O)sc2c1CCC2	3.38%
CN(Cc1ccccc1)C(=O)c1cccc(C(=O)N(C)Cc2ccccc2)c1	-0.63%
COc1cccc(OCC(=O)Nc2ccccc2C(N)=O)c1	18.3% (active)
CCNS(=O)(=O)c1ccc(NC(=O)Nc2cccc(C(F)(F)F)c2)cc1	12.8% (active)
COc1cccc(OCC(O)CNC(=O)c2oc3c(C)c(C)ccc3c2C)c1 (configuration not stated)	0.14%
COc1ccccc1C(=O)COC(=O)COc1ccc(C#N)cc1	-2.03%
COc1ccc(/C=C(\NC(=O)c2ccc(OCC(C)C)cc2)C(=O)OCc2ccco2)cc1	-0.73%
O=C(NCc1ccccc1)c1ccc(S(=O)(=O)Nc2cccc(C(F)(F)F)c2)cc1	2.56%
O=C(C1CCC(=O)N(C2CC2)C1)N1CCN(c2ccc(Cl)cc2)CC1 (configuration not stated)	0.66%
O=C(NC(Cc1c[nH]c2ccccc12)C(=O)O)/C(=C/c1ccco1)NC(=O)c1ccccc1 (configuration not stated)	0.55%
O=C(CC(O)(C(F)(F)F)C(F)(F)F)Nc1ccc(Cl)c(Cl)c1	20.1% (active)
Cc1cc(-c2ccc(C)c(S(=O)(=O)NCCCN(Cc3ccccc3)C(C)C)c2)on1	-3.67%
CCNS(=O)(=O)c1ccc(NC(=O)c2cncc(Br)c2)cc1	0.87%
O=C(NNS(=O)(=O)c1ccc([N+](=O)[O-])cc1)C1CCCCC1	-4.2%
CCn1c(SCC(=O)N/N=C/c2ccccc2OCC(=O)O)nnc1-c1ccc(C(C)(C)C)cc1	-0.31%
CCOc1cc(N2CCOCC2)c(OCC)cc1NC(=O)C1=NN(c2cccc(C)c2)C(=O)CC1	11.3%
N#Cc1ccc(/C=C2\CCn3c2nc2cc(C(=O)O)ccc2c3=O)cc1	-2.04%
O=C(c1noc2c1CCCC2)N1CCc2ccccc2C1	5.42%
O=C(NC1CCCC1)c1cc(-c2ccccc2)on1	-5.2%
CCOC(=O)c1ccccc1NS(=O)(=O)c1c(C)nc2sccn2c1=O	-1.95%
O=C(COc1ccc(-n2cnnn2)cc1)Nc1ccccc1Cl	5.09%

Structure (SMILES)	activation
O=C(NCCCO)c1cc2c([nH]c3ccccc32)c(-c2ccc(F)cc2)n1	1.16%
CCOC(=O)c1c(NC(=O)Cn2nc(C(F)(F)F)cc2C)sc2c1CCC2	12.1% (active)
CCOc1ccc(NC(=O)c2nc(SCC)ncc2Cl)cc1	11.8% (active)
O=C(CN(c1ccccc1)S(=O)(=O)c1ccc(Cl)cc1)Nc1ccccc1C(=O)N1CCCC1	-0.02%
CN(Cc1cccnc1)C(=O)c1cc(COc2ccc3ncccc3c2)on1	11.7% (active)
CC[C@]12c3[nH]c4cc(CCC(=O)N(C)C)ccc4c3CCN1C(=O)[C@@H](CC(=O)NCc1ccco1)C[C@@H]2C(=O)N1CCN(C(=O)c2ccco2)CC1	-2.65%
COc1ccccc1CCNC(=O)c1cnccn1	2.02%
O=C(c1ccc(Oc2ccc(Cl)cc2)c([N+](=O)[O-])c1)N1CCCC1	11% (active)
O=C(COC(=O)c1ccccc1F)Nc1cc(S(=O)(=O)N2CCOCC2)ccc1N1CCCC1	-1.44%
COc1cccc(NC(=O)CN(C)CC(=O)Nc2ccc3c(c2)CCC3)c1	7.9%
O=C(Nc1cccc(S(=O)(=O)N2CCCCC2)c1)c1cncc(Br)c1	0.4%
O=C(COC(=O)c1cccnc1Cl)NC(=O)NC1CCCCC1	-1.43%
Cn1c(CN2CCOCC2)nc2cc(NC(=O)c3ccc(Cl)cc3)ccc21	9.89%
O=S(=O)(Nc1ccccc1Br)c1cccs1	8.11%
COc1ccc2c(c1)C(=O)CC(c1ccccc1)O2 (configuration not stated)	-1.73%
Cc1cccc(CCNS(=O)(=O)c2ccc3c(c2)NC(=O)CO3)c1	-0.45%
COc1ccc(CCNC(=O)C(Sc2ccccn2)c2ccccc2)cc1OC (configuration not stated)	2.72%
O=C(Nc1ccc2oc(-c3ccccc3F)nc2c1)c1ccco1	0.88%
OC(CN=c1sc2ccccc2n1CC(O)COc1ccccc1)COc1ccccc1 (configuration not stated)	7.91%
CCCCOC(=O)NCN1C(=O)C2C3C=CC(C3)C2C1=O (configuration not stated)	9.49% (active)
COc1ccc(C(C#N)Nc2ccc(C)cc2)cc1 (configuration not stated)	2.71%
CCCOc1ccc(C(=O)CCC(=O)OC(C)C(=O)Nc2ccc(NC(C)=O)cc2)cc1 (configuration not stated)	2.99%
CCOc1cc2c(Cl)ncnc2c(OCC)c1OCC	2%
